Data on 40 molecules can be found in ChEMBL document CHEMBL3433997, “St. Jude Leishmania screening dataset” (2016).

A word on the inhibition: it is the change of the read-out against control, counted positive when it falls.

SMILES strings stand for the structures.

One assay deals with Solute carrier family 2, facilitated glucose transporter member 1 (Homo sapiens) (UniProt P11166). As to the kind of experiment: ST_JUDE_LEISH: Cytotoxicity at 2uM final concentration against transgenic Leishmania Mexicana promastigotes LmGLUT1 that are glucose transport deficient and complemented with the human glucose transporter GLUT1. Activity is measured by DNA content using SYBR green in vitro. It is filed as functional.
Solute carrier family 2, facilitated glucose transporter member 1 (Homo sapiens), sequence (P11166 whole entry): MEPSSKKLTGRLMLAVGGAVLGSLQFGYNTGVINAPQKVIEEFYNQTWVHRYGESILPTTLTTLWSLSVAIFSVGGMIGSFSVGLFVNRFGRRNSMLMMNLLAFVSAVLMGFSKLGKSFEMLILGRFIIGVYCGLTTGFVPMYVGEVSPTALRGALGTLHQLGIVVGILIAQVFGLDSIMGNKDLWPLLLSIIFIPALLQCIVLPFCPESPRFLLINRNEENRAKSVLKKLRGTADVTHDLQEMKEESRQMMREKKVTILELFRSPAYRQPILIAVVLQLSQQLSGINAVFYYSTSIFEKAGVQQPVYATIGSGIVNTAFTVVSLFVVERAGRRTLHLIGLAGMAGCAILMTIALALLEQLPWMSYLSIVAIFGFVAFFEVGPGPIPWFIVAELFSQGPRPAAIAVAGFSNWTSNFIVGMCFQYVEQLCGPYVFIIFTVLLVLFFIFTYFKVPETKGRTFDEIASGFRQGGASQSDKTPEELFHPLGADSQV
On to `COc1ccc(C2CC(c3ccccc3O)=NN2C(=O)c2ccco2)cc1OC` (stereo not given), for which the inhibition is 0.86%.

Take `O=C(NCCCCN1CCC(c2ccc3c(c2OCc2ccccn2)CCCC3)CC1)c1ccc(NC(=O)c2ccc(Cl)cc2)cc1`: the inhibition turned out to be 2.21%.

In the case of `CC1(C)N=C(N)N=C(N)N1c1ccc(Cl)c(Cl)c1`, the inhibition was -1.25%.

As to `Cc1noc(C)c1-c1cccc(C(=O)NC2CCN(CCNC(=O)C(c3ccccc3)c3ccccc3)CC2)c1`, the inhibition was determined as 2.71%.

For the molecule `Cc1cccc(C)c1/N=C1\NC(=S)N(c2cccc(Cl)c2)C12CCC(C(C)(C)C)CC2` (stereo not given), the inhibition was -2.68%.

As to `Cc1cc(N[C@@H](CC(C)C)C(=O)NC2CCCC2)nc(NCc2ccccc2C)n1`, the inhibition is 4.21%.

`Cc1cc(N2CCN(C)CC2)nc2ccc(NC(=O)c3cccc(N(C)C)c3)cc12`: the inhibition turned out to be 7.09%.

For `CCOC(=O)CC[C@H](NC(=O)c1ccc(NS(=O)(=O)c2ccc(-c3cnc(N)[nH]c3=O)cc2)cc1)C(=O)OCC`, the inhibition was found to be 4.2%.

For the molecule `Cc1nc(O)c2c(ccc3ccc(CN(C)c4ccc(C(=O)N[C@@H](CCC(=O)O)C(=O)O)cc4)cc32)n1`, the inhibition was -1.5%.

Consider `Cc1nc2nc(N)nc(N)c2c(C)c1Cc1ccc(C#N)cc1`, for which the inhibition came out at 0.34%.

Take `COc1ccc2c(=O)ccn(CCN3CCC(NCc4ccc5c(n4)NC(=O)CS5)CC3)c2c1`: the inhibition amounted to 3.6%.

For the molecule `Nc1ccn([C@@H]2O[C@H](COC(c3ccccc3)(c3ccccc3)c3ccccc3)[C@@H](O)[C@@H]2O)c(=O)n1`, the inhibition came out at 3.1%.

On to `O=C(NC1CCN(c2ccnc3cc(Cl)ccc23)C1)c1ccc(F)cc1` (stereo not given), for which the inhibition worked out at 2.4%.

As to `CCN(CC)CCOc1ccc(NC(=O)c2oc3ccccc3c2C=Cc2ccccc2)cc1`, the inhibition came to 4.92%.

As to `O=C(Nc1cccc(CN2CCCN(Cc3cccc(O)c3)CC2)c1)c1ccc(-c2ccccc2)cc1`, the inhibition is -3.92%.

As to `COc1ccc2nc(N=C3NC4(c5ccccc5)NC(=Nc5nc6ccc(OC)cc6[nH]5)NC4(c4ccccc4)N3)[nH]c2c1` (stereo not given), the inhibition was -1.9%.

Turning to `Cc1[nH]c(C)c(-c2ccc(CCc3cccc(C(F)(F)F)c3)nc2)c(=O)c1Cl`, the inhibition turned out to be 2.83%.

Take `c1ccc(OCCCCN2CCCCC2)cc1`: the inhibition stood at 0.95%.

Regarding `CCO[C@H]1CN[C@H](C#Cc2cc3c(Nc4ccc(OCc5cccc(F)c5)c(Cl)c4)ncnc3s2)C1`, the inhibition is 0.74%.

As for `CCNc1cc(C(=O)N[C@@H](Cc2ccccc2)[C@H](O)CNC2CC3CCC2C3)cc(N2CCCCS2(=O)=O)c1` (stereo not given in full), the inhibition is 1.78%.

Consider `COc1ccc2ncc(C#N)c(CCN3C[C@H](CNCc4ccccc4)[C@H](O)C3)c2n1`, for which the inhibition was found to be 3.18%.

Regarding `CN1CCN(Cc2ccc(-c3ccc4c(Nc5ccc(Oc6ccccn6)cc5)ccnc4c3)o2)CC1`, the inhibition was -0.46%.

With `CN(C)C(=O)c1cc(CNCc2ccccc2)ccc1-c1cccc(CNCc2ccc(-c3ccccc3)cc2)c1`, the inhibition was found to be 0.97%.

Consider `COc1cc(OC)c(NC(=O)C2c3ccccc3C(=O)N(C)C2c2cccs2)cc1Cl` (stereo not given), for which the inhibition amounted to 2.2%.

On to `COc1ccc(CNC2CCN(C)CC2)cc1-c1ccc(S(=O)(=O)NC2CCC2)s1`, for which the inhibition came to 1.49%.

On to `Cc1ccc(C2CCN(CCCCNC(=O)c3ccc(NC(=O)c4ccc(Cl)cc4)cc3)CC2)c(C)c1`, for which the inhibition was -0.93%.

Regarding `CC(C)c1cc(Oc2c(I)cc(CCCc3ncc[nH]3)cc2I)ccc1O`, the inhibition was found to be 9.35%.

For the molecule `CC(C)CCN1CCC(Oc2ccc(NC(=O)c3ccc(F)cc3)cc2Cl)CC1`, the inhibition was -2.57%.

Take `COc1ccc(CN2CCCN(Cc3cccc(NC(=O)c4ccc(-c5ccccc5)cc4)c3)CC2)cc1`: the inhibition is -0.75%.

On to `CN(C)CCOc1ccc(-c2cc(-c3ccncc3)c(-c3ccc(Cl)c(O)c3)[nH]2)cc1`, for which the inhibition was 1.45%.

With `Cc1cc(N[C@@H](CC(C)C)C(=O)NC2CCCC2)nc(NCCc2ccc(F)cc2)n1`, the inhibition turned out to be 3.05%.

`CCCCn1c(N)c(N(Cc2ccco2)C(=O)C=Cc2cc(OC)c3c(c2)OCCO3)c(O)nc1=O`: the inhibition was determined as 3.56%.

For `O=C(NC(c1ccccc1)c1ccc2cccnc2c1O)c1ccccc1` (stereo not given), the inhibition was 4.04%.

For `NC(=O)c1sc(-n2cnc3ccccc32)cc1OCc1ccccc1[N+](=O)[O-]`, the inhibition amounted to 8.87%.

Turning to `CCN(CC)CCCN(C(=O)Nc1ccc(C#N)cc1)c1nc(-c2ccc(F)cc2)cs1`, the inhibition was -0.54%.

Turning to `Cc1noc(C)c1-c1cccc(CNCc2cccc(-c3cccc(-c4nc5cccc(C)c5[nH]4)c3)c2)c1`, the inhibition is -0.61%.

Regarding `Cn1cncc1CCN(Cc1ccc(-c2ccc(C(F)(F)F)cc2)cc1)C(=O)Cn1c(SCc2cccc(F)c2F)cc(=O)c2ccccc21`, the inhibition was found to be 4.77%.

On to `Nc1ncc(-c2ccsc2)c2ccc(-c3cnc[nH]3)cc12`, for which the inhibition is 1.46%.

As to `Cc1cccc2nc(-c3cccc(-c4cccc(NC(=O)Cc5ccc[n+]([O-])c5)c4)c3)[nH]c12`, the inhibition is 1.71%.

For the molecule `Cc1nc(C)c(-c2ccc(S(=O)(=O)c3ccc(Cl)cc3)cc2)c(O)c1Br`, the inhibition was found to be 4.93%.

A further assay concerns the target Hexose transporter 1 (Plasmodium falciparum) (UniProt O97467). As to the kind of experiment: ST_JUDE_LEISH: Cytotoxicity at 2uM final concentration against transgenic Leishmania Mexicana promastigotes LmPfHT that are glucose transport deficient and complemented with the Plasmodium falciparum hexose transporter. Activity is measured by DNA content using SYBR green in vitro. It is filed as functional.
Turning to `COc1ccc(C2CC(c3ccccc3O)=NN2C(=O)c2ccco2)cc1OC` (stereo not given), the inhibition turned out to be 1.48%.

Take `O=C(NCCCCN1CCC(c2ccc3c(c2OCc2ccccn2)CCCC3)CC1)c1ccc(NC(=O)c2ccc(Cl)cc2)cc1`: the inhibition was 0.31%.

For `CC1(C)N=C(N)N=C(N)N1c1ccc(Cl)c(Cl)c1`, the inhibition turned out to be 0.49%.

`Cc1noc(C)c1-c1cccc(C(=O)NC2CCN(CCNC(=O)C(c3ccccc3)c3ccccc3)CC2)c1`: the inhibition was determined as 1.09%.

For `Cc1cccc(C)c1/N=C1\NC(=S)N(c2cccc(Cl)c2)C12CCC(C(C)(C)C)CC2` (stereo not given), the inhibition was -1.2%.

`Cc1cc(N[C@@H](CC(C)C)C(=O)NC2CCCC2)nc(NCc2ccccc2C)n1`: the inhibition was found to be 4.39%.

Take `Cc1cc(N2CCN(C)CC2)nc2ccc(NC(=O)c3cccc(N(C)C)c3)cc12`: the inhibition was determined as 7.99%.

With `CCOC(=O)CC[C@H](NC(=O)c1ccc(NS(=O)(=O)c2ccc(-c3cnc(N)[nH]c3=O)cc2)cc1)C(=O)OCC`, the inhibition turned out to be 5.08%.

Turning to `Cc1nc(O)c2c(ccc3ccc(CN(C)c4ccc(C(=O)N[C@@H](CCC(=O)O)C(=O)O)cc4)cc32)n1`, the inhibition was -0.69%.

Take `Cc1nc2nc(N)nc(N)c2c(C)c1Cc1ccc(C#N)cc1`: the inhibition was 4.37%.

For the molecule `COc1ccc2c(=O)ccn(CCN3CCC(NCc4ccc5c(n4)NC(=O)CS5)CC3)c2c1`, the inhibition was 2.3%.

Consider `Nc1ccn([C@@H]2O[C@H](COC(c3ccccc3)(c3ccccc3)c3ccccc3)[C@@H](O)[C@@H]2O)c(=O)n1`, for which the inhibition is 4.86%.

Regarding `O=C(NC1CCN(c2ccnc3cc(Cl)ccc23)C1)c1ccc(F)cc1` (stereo not given), the inhibition was 2.61%.

Take `CCN(CC)CCOc1ccc(NC(=O)c2oc3ccccc3c2C=Cc2ccccc2)cc1`: the inhibition was -0.45%.

In the case of `O=C(Nc1cccc(CN2CCCN(Cc3cccc(O)c3)CC2)c1)c1ccc(-c2ccccc2)cc1`, the inhibition is -2.77%.

Turning to `COc1ccc2nc(N=C3NC4(c5ccccc5)NC(=Nc5nc6ccc(OC)cc6[nH]5)NC4(c4ccccc4)N3)[nH]c2c1` (stereo not given), the inhibition is -0.84%.

Take `Cc1[nH]c(C)c(-c2ccc(CCc3cccc(C(F)(F)F)c3)nc2)c(=O)c1Cl`: the inhibition was determined as 2.18%.

For `c1ccc(OCCCCN2CCCCC2)cc1`, the inhibition amounted to 0.56%.

For `CCO[C@H]1CN[C@H](C#Cc2cc3c(Nc4ccc(OCc5cccc(F)c5)c(Cl)c4)ncnc3s2)C1`, the inhibition stood at 3.65%.

For the molecule `CCNc1cc(C(=O)N[C@@H](Cc2ccccc2)[C@H](O)CNC2CC3CCC2C3)cc(N2CCCCS2(=O)=O)c1` (stereo not given in full), the inhibition was found to be 1.76%.

On to `COc1ccc2ncc(C#N)c(CCN3C[C@H](CNCc4ccccc4)[C@H](O)C3)c2n1`, for which the inhibition was determined as 3.76%.

Regarding `CN1CCN(Cc2ccc(-c3ccc4c(Nc5ccc(Oc6ccccn6)cc5)ccnc4c3)o2)CC1`, the inhibition is 0.11%.

Take `CN(C)C(=O)c1cc(CNCc2ccccc2)ccc1-c1cccc(CNCc2ccc(-c3ccccc3)cc2)c1`: the inhibition was found to be 3.85%.

As to `COc1cc(OC)c(NC(=O)C2c3ccccc3C(=O)N(C)C2c2cccs2)cc1Cl` (stereo not given), the inhibition was determined as 5.87%.

Consider `COc1ccc(CNC2CCN(C)CC2)cc1-c1ccc(S(=O)(=O)NC2CCC2)s1`, for which the inhibition is 4.46%.

Take `Cc1ccc(C2CCN(CCCCNC(=O)c3ccc(NC(=O)c4ccc(Cl)cc4)cc3)CC2)c(C)c1`: the inhibition is -0.75%.

On to `CC(C)c1cc(Oc2c(I)cc(CCCc3ncc[nH]3)cc2I)ccc1O`, for which the inhibition was 9.42%.

On to `CC(C)CCN1CCC(Oc2ccc(NC(=O)c3ccc(F)cc3)cc2Cl)CC1`, for which the inhibition is -4.4%.

`COc1ccc(CN2CCCN(Cc3cccc(NC(=O)c4ccc(-c5ccccc5)cc4)c3)CC2)cc1`: the inhibition was -1.14%.

In the case of `CN(C)CCOc1ccc(-c2cc(-c3ccncc3)c(-c3ccc(Cl)c(O)c3)[nH]2)cc1`, the inhibition amounted to 1.71%.

For the molecule `Cc1cc(N[C@@H](CC(C)C)C(=O)NC2CCCC2)nc(NCCc2ccc(F)cc2)n1`, the inhibition amounted to 1.34%.

As for `CCCCn1c(N)c(N(Cc2ccco2)C(=O)C=Cc2cc(OC)c3c(c2)OCCO3)c(O)nc1=O`, the inhibition turned out to be 1.02%.

As for `O=C(NC(c1ccccc1)c1ccc2cccnc2c1O)c1ccccc1` (stereo not given), the inhibition was 6.18%.

As to `NC(=O)c1sc(-n2cnc3ccccc32)cc1OCc1ccccc1[N+](=O)[O-]`, the inhibition was found to be 7.21%.

For the molecule `CCN(CC)CCCN(C(=O)Nc1ccc(C#N)cc1)c1nc(-c2ccc(F)cc2)cs1`, the inhibition is 2.42%.

For the molecule `Cc1noc(C)c1-c1cccc(CNCc2cccc(-c3cccc(-c4nc5cccc(C)c5[nH]4)c3)c2)c1`, the inhibition was -0.81%.

Turning to `Cn1cncc1CCN(Cc1ccc(-c2ccc(C(F)(F)F)cc2)cc1)C(=O)Cn1c(SCc2cccc(F)c2F)cc(=O)c2ccccc21`, the inhibition amounted to 1.65%.

On to `Nc1ncc(-c2ccsc2)c2ccc(-c3cnc[nH]3)cc12`, for which the inhibition stood at 0.14%.

Take `Cc1cccc2nc(-c3cccc(-c4cccc(NC(=O)Cc5ccc[n+]([O-])c5)c4)c3)[nH]c12`: the inhibition worked out at 1.78%.

With `Cc1nc(C)c(-c2ccc(S(=O)(=O)c3ccc(Cl)cc3)cc2)c(O)c1Br`, the inhibition was 4.53%.
